Screening data: PubChem, several laboratories
BoNT A protease = BoNT A light chain protease inhibition; multiplex microsphere protease substrate cleavage, flow cytometry; inhibition, % at 10 µM; 360,000 compounds, 0.17% hits; AID 588499; note: plate controls were buffer without enzyme for full effect and enzyme alone for no effect
BoNT F protease = BoNT F light chain protease inhibition; Multiplex microsphere protease cleavage assay, flow cytometry; inhibition, % at 10 µM; 360,000 compounds, 0.22% hits; AID 588497; in the data active = inhibition above about 35%, passing the limit was not always enough; inconclusive = no clear call, values can overlap the other calls; note: plate controls were buffer without enzyme for full effect and enzyme alone for no effect
Autofluor counter = flagged as autofluorescent in microsphere protease counterscreen; compound autofluorescence counterscreen, microsphere flow cytometry; stronger effect = higher value; fluorescence intensity (test concentration not listed); 360,000 compounds, 3.1% hits; in the data active = fluorescence intensity above about 16000; inconclusive = no clear call, values can overlap the other calls
TcdB GH inh = blocks C. difficile toxin B glycohydrolase activity. AID 652162. inhibition, % at 9.99 µM. 350,000 compounds, 0.24% hits. TcdB glycohydrolase enzymatic assay, plate reader; in the data active = inhibition above about 10%
Anthrax LF inh2 = anthrax lethal factor protease inhibition. P15917. multiplex microsphere protease cleavage assay, LF. inhibition, % at 10 µM. 360,000 compounds, 0.12% hits. AID 588501; note: plate controls were buffer without enzyme for full effect and enzyme alone for no effect
Target sequence (P15917 whole entry, looked up): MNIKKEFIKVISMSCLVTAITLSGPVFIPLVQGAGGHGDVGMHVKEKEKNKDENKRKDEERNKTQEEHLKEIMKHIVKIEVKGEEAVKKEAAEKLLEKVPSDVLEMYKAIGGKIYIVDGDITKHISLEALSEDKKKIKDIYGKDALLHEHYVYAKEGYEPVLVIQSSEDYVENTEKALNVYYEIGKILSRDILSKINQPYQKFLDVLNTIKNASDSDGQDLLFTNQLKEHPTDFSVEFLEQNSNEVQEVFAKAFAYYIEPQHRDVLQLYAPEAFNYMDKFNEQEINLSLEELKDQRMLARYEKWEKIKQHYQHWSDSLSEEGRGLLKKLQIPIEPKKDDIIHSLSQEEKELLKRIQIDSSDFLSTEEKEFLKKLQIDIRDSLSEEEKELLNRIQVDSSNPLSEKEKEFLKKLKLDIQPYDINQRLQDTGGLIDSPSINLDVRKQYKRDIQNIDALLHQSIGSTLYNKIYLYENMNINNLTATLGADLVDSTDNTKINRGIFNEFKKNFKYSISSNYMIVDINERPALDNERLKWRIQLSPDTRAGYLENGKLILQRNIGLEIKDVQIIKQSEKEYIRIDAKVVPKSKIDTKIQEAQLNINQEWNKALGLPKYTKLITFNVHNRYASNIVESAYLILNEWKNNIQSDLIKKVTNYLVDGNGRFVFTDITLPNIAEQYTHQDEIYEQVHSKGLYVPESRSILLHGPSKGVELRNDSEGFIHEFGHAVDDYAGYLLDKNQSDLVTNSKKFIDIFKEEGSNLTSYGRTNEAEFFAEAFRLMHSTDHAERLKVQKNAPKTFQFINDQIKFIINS
* = called active by the depositor; ? = inconclusive; / = no result given. Shown is part of a subset that was picked to be rich in hits. Cut-off read from the data, not from the text of the source, unless noted: active = inhibition above about 30%; inconclusive = no clear call, values can overlap the other calls; inactive = below that.

SMILES	BoNT A protease	BoNT F protease	Autofluor counter	TcdB GH inh	Anthrax LF inh2
CCOc1ccc(C(=O)Nc2ccccc2-c2ccccc2)cc1Cl	6.5	6.0	17980*	/	-7.2
O=c1[nH]c(O)c(/C=C2\C=NN=C2c2ccccc2)c(=O)[nH]1	-4.4	-5.9	21773*	-0.3	-1.8
CCc1cn([C@H]2C[C@H](O)[C@@H](CO)O2)c(=O)[nH]c1=O	-0.8	-7.5	5604	0.2	3.3
COCCCNC(=O)c1ccc(C(=O)NCCCOC)cc1	0.1	-2.2	22526*	/	2.0
COc1ccccc1NC(=O)c1ccc2nc(-c3ccccc3)c(-c3ccccc3)nc2c1	?	2.4	20872*	/	-4.7
O=C(O)CCS(=O)(=O)Cc1cccc(Cl)c1	-1.3	-1.6	23460*	0.9	-1.1
CCOC(=O)c1cccc(NC(=O)c2cc3sccc3n2C)c1	?	-12.0	26158*	/	-3.7
Fc1ccc(CSc2ncnc3sc4c(c23)CCCC4)cc1	1.5	1.0	19865*	/	-5.8
CC1(C)C(=O)Nc2ccccc2N1C(=O)COC(=O)C1CCCCC1	1.2	-4.1	2731	/	2.6
C[C@@H](NC(=O)C[C@H]1C=C[C@H](NC(=O)C2CCC2)[C@H](CO)O1)c1ccccc1	/	/	/	0.5	/
Cn1cnc(S(=O)(=O)N[C@@H]2C=C[C@H](CC(=O)NCC3CCCCC3)O[C@H]2CO)c1	/	/	/	0.8	/
CNC(=O)c1sc(-c2ccccc2)nc1C	0.1	0.5	2996	/	-0.4
CO[C@H](CN(C)S(=O)(=O)c1ccccc1)[C@@H](C)CN(C(=O)Nc1ccccc1F)[C@@H](C)CO	/	/	/	-1.5	/
CN(c1ccccc1)c1nc2ccsc2c(=O)s1	1.9	2.5	21828*	2.2	-0.7
Cc1cc(OC(=O)CCNC(=O)OC(C)(C)C)c2c3c(c(=O)oc2c1)CCC3	1.6	0.0	22958*	/	-1.7
Cc1ccccc1-n1cnc2cc(NCc3cccs3)ccc21	?	-8.4	23047*	/	-3.0
C[C@@H]1CN([C@@H](C)CO)S(=O)(=O)c2ccc(C#CC3CC3)cc2O[C@H]1CN(C)C(=O)c1cnccn1	/	/	/	0.4	/
COC(=O)c1cccc(NC(=O)c2nn(C(C)C)c(=O)c3ccccc23)c1	?	-3.5	17352*	/	-0.9
CN(C)CCOC(C1CCCCC1)C1CCCCC1	-2.6	-4.0	24587*	1.4	-6.4
Clc1ccc(-c2nnnn2-c2ccc(Cl)cc2)cc1	/	/	/	0.8	/
CCOc1ccc(/C(O)=C2/C(=O)C(=O)N(CCOCCO)C2c2ccccn2)cc1 (stereo unspecified)	-1.5	-2.6	22618*	/	-8.5
O=C1CSC(c2cccnc2)N1c1ccccc1 (stereo unspecified)	0.2	-3.8	5962	-0.9	-4.5
O=CN(Cc1ccco1)C1(C(=O)NC2CCCCC2)CCCCC1	?	0.2	22071*	/	-5.1
CCOc1ccc(OCCSc2nc(C)cc(=O)[nH]2)cc1	-0.3	-1.6	2771	/	-0.2
ONC(=Nc1ccccc1)c1ccc(Cl)cc1	2.3	4.3	21077*	/	-1.4
SMILES	BoNT A protease	BoNT F protease	Autofluor counter	TcdB GH inh	Anthrax LF inh2
CN(C)CC(=O)N1[C@@H](C#N)[C@@H](c2ccc(-c3ccccc3F)cc2)[C@@H]1CO	/	/	/	-0.4	/
Cc1cccc(NC(=O)N2CCC(c3nc4ccccc4o3)CC2)c1	0.0	-1.7	9964	/	-6.1
C[C@@H](O)C#Cc1ccc2c(c1)O[C@@H](CN(C)C(=O)c1ccccc1)[C@@H](C)CN([C@@H](C)CO)S2(=O)=O	/	/	/	0.3	/
CCCOC(=O)Nc1nnc(CCC)s1	7.0	10.0	21272*	-0.1	2.0
Cn1c(=O)n(Cc2ccccc2)c(=O)c2c1nc(NCC1CCCO1)n2Cc1ccccc1 (stereo unspecified)	-0.8	-3.2	24036*	/	-4.2
CC1CCN(CCCn2c(=S)[nH]c3c(sc4ccc([N+](=O)[O-])cc43)c2=O)CC1	-0.3	-4.0	3687	0.3	-5.8
Cc1c2c(cc3c1[nH]c1ccccc13)C=NCC2	-9.7	21.9	21778*	1.3	0.3
Cc1ccc(-c2nnn(CC(=O)N(Cc3ccccc3)C(C(=O)NC(C)(C)C)c3ccncc3)n2)o1 (stereo unspecified)	-0.7	4.3	20840*	-0.3	-2.5
CC(C)NC(=O)Nc1ccc2c(c1)C(=O)N([C@@H](C)CO)C[C@@H](C)[C@H](CN(C)Cc1ccc(Oc3ccccc3)cc1)O2	/	/	/	-0.7	/
O=C(COc1cccc(C(F)(F)F)c1)NCCCN1CCCC1=O	?	0.2	16354*	/	3.0
Cc1cccc(CN2CCN(c3ccccn3)CC2)c1	?	-3.3	23318*	/	-0.6
COc1ccc(NC(=O)Nc2ccc3c(c2)CC(=O)N([C@H](C)CO)C[C@@H](C)[C@@H](CN(C)S(=O)(=O)c2cccs2)O3)cc1	/	/	/	-0.9	/
CN1CCN(C(=O)CN(Cc2ccc(Cl)cc2)S(C)(=O)=O)CC1	-0.1	-3.4	2734	/	-2.3
CCCNC(=O)N(C)C[C@@H]1Oc2cc(C#CC3CC3)ccc2S(=O)(=O)N([C@@H](C)CO)C[C@@H]1C	/	/	/	1.5	/
Cc1cccc(Cn2c(NCCO)nc3c2c(=O)n(C)c(=O)n3C)c1	1.1	-3.5	6820	1.4	-2.0
C/C(=N\NC(=O)c1ccccc1[N+](=O)[O-])c1c(O)cc(C)oc1=O	-0.9	-13.3	2539	-3.4	-3.7
COc1ccc2c3c(n(C)c2c1)[C@@H](CO)N(C)CC31CN(S(=O)(=O)c2cccc(C)c2)C1	/	/	/	1.4	/
CCOC(=O)C1CCN(C(=O)CSCc2nc(-c3ccc(OCC)cc3)oc2C)CC1	0.0	7.2	2751	/	1.1
C[C@@H]1CCCCO[C@@H](CN(C)S(=O)(=O)c2ccccc2)[C@@H](C)CN([C@@H](C)CO)C(=O)c2cc(NC(=O)CCCN(C)C)ccc2O1	/	/	/	-10.8	/
Cc1cc(C)c(C(=O)/C=C/c2ccc(C(C)C)cc2)c(=O)[nH]1	4.7	5.3	17863*	0.8	-1.3
C[C@@H]1CN([C@H](C)CO)S(=O)(=O)c2ccc(Br)cc2O[C@@H]1CN(C)C(=O)CN(C)C	/	/	/	-0.4	/
CCOC(=O)CSc1nnc(CNC(=O)c2ccc(OC)cc2OC)n1-c1ccc(OC)cc1	-1.3	-0.1	21152*	/	1.1
CCOC(=O)c1cn(CC)c2ccc(S(=O)(=O)N3CC(C)CC(C)C3)cc2c1=O (stereo unspecified)	-0.9	-1.0	16593*	/	0.8
COCCOC(=O)c1c(C)n(C)c2ccc(OC(=O)c3ccco3)cc12	?	2.4	22026*	/	-3.6
Cc1noc(C)c1NC(=O)N(C)C[C@H]1Oc2ccc(NS(=O)(=O)c3cccs3)cc2C(=O)N([C@@H](C)CO)C[C@@H]1C	/	/	/	1.0	/
SMILES	BoNT A protease	BoNT F protease	Autofluor counter	TcdB GH inh	Anthrax LF inh2
Cc1ccccc1C1=NCC(=O)N(CC(=O)N2CCCCC2)c2sc(C)c(C)c21	?	-2.2	22255*	/	0.3
CC(=NCC1CCCO1)c1c(O)n(C2CCCCC2)c(=O)[nH]c1=O (stereo unspecified)	-0.4	2.5	5954	0.2	-2.1
C=CCN1C(=O)C2(OCCCO2)c2ccccc21	-1.2	-2.1	3449	0.6	9.7
O=C(NNC(=S)NC(=O)c1cccnc1)c1ccccc1	-0.2	-5.5	9014	/	-1.4
COc1cccc(C#Cc2ccc([C@H]3[C@H](CO)N4C(=O)CN(C(=O)C5CC5)C[C@@H]34)cc2)c1	/	/	/	1.0	/
CN(C)Cc1cn(CC[C@@H]2CC[C@H](NS(=O)(=O)c3ccccc3)[C@@H](CO)O2)nn1	/	/	/	0.4	/
Cc1noc(C)c1C(=O)Nc1c(F)cc(F)cc1Br	-3.1	-2.1	23289*	1.2	-4.3
